Mtb FBA inh: Mtb FBA enzyme inhibitors, primary screen, biochemical, fluorescence, strain H37Rv; Fructose-bisphosphate aldolase (Mycobacterium tuberculosis (strain ATCC 25618 / H37Rv)), …; purified M. tuberculosis FBA, fluorescence read-out; inhibition, % at 1 µM; hit rate 2.3% among 360,000; AID 588726, 2011;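 note: 0% = vehicle and 100% = reference inhibitor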
Target sequence (P9WQA3 whole entry, looked up): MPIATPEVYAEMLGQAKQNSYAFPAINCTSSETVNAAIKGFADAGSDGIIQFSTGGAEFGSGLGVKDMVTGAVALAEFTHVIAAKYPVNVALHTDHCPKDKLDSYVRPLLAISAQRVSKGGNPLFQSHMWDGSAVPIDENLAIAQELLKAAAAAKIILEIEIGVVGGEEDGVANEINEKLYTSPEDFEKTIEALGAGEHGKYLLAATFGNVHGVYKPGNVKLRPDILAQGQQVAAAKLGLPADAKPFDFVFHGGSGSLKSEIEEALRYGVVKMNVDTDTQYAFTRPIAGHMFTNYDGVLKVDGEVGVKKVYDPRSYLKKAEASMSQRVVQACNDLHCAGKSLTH
Rv3671c inh: Rv3671c serine protease inhibitors, primary screen, biochemical, fluorescence polarization, M. tuberculosis H37Rv; inhibition, % at 5.96 µM; hit rate 0.048% among 320,000; AID 2606, 2010; P9WHR9; in the data active = inhibition above about 38%;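 note: extracellular domain of Rv3671c used as enzyme; 0% = enzyme with DMSO and 100% = no enzyme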
UGM FP inh: M. tuberculosis UGM enzyme inhibitors, primary screen, biochemical, fluorescence polarization, single point; purified UGM, fluorescence polarization probe displacement; UDP-galactopyranose mutase (Mycobacterium tuberculosis (strain ATCC 25618 / H37Rv)), …; hit rate 0.06% among 320,000; AID 504406, 2011; inhibition, % at 10 µM; in the data active = inhibition above about 10%, passing the limit was not always enough
GDH-TPI counter-1: GDH-TPI coupling enzyme inhibitors, primary screen, artefact control for M. tuberculosis FBA inhibitor project, biochemical, absorbance, full deck; GDH-TPI coupled enzyme counterscreen, NADH absorbance; hit rate 1.2% among 360,000; inhibition, % at 4.8 µM; in the data active = inhibition above about 30%;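 note: 0% = DMSO wells and 100% = wells lacking the enzyme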
Mtb FBA confirm: M. tuberculosis aldolase blockers, biochemical, fluorescence, strain H37Rv, confirmation; purified M. tuberculosis FBA, fluorescence read-out; hit rate 78% among 5,600; inhibition, % at 1 µM; shares compounds with Mtb FBA inh;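 note: 0% = vehicle wells and 100% = reference inhibitor wells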
GDH-TPI counter-2: GDH-TPI coupling enzyme inhibitors, artefact control for M. tuberculosis FBA inhibitor project, biochemical, fluorescence, high throughput | shares compounds with Mtb FBA inh | GDH-TPI coupled enzyme counterscreen | inhibition, % at 1 µM | hit rate 81% among 5,600 | AID 652141, 2013; in the data active = inhibition above about 10%
GDH-TPI DR: GDH-TPI coupling enzyme inhibitors, dose response, artefact control for M. tuberculosis FBA inhibitor project, biochemical, fluorescence, IC50; IC50, µM; shares compounds with Mtb FBA inh; GDH-TPI coupled enzyme assay, artifact counterscreen; AID 652145, 2013; hit rate 79% among 170; call rule not given here
The depositor's hits bear a star; . = no result shown; + = active, no number. Sampled rows, rich in hits. Any-hit rate of the full collection: about 3.5%. Cut-off read from the data, not from the text of the source, unless noted: active = inhibition above about 27%; inactive = the rest.

SMILES | Mtb FBA inh | Rv3671c inh | UGM FP inh | GDH-TPI counter-1 | Mtb FBA confirm | GDH-TPI counter-2 | others
CCCCc1cc(=O)oc2cc(OCC(=O)Nc3ccccn3)ccc12 | 46* | 10 | -2 | -5 | 68* | 58*
O=C(Nc1ccncc1)c1cc(S(=O)(=O)N2CCOCC2)ccc1Cl | 97* | 1 | -1 | 1 | + | +
COCOc1cc(O)c2c(=O)c(OCOC)c(-c3ccc(OCOC)c(OCOC)c3)oc2c1 | -1 | 4 | -2 | 7 | . | .
c1ccc(CNc2c(-c3cccc(SC4CCCCC4)c3)nc3ccccn23)cc1 | 46* | 5 | 2 | 16 | 100* | 65*
Cn1cnc(S(=O)(=O)Nc2ccccc2C(=O)NCC2CC2)c1 | 29* | 1 | 1 | 1 | 82* | 64*
O=C(NNC(=O)c1ccc(O)c(Cl)c1)c1cccc(S(=O)(=O)N2CCOCC2)c1 | 3 | -13 | 2 | 11 | . | .
CC(OC(=O)c1cccnc1Cl)C(=O)Nc1ccc2c(c1)OCCO2 (stereo unspecified) | 35* | 0 | 1 | -1 | 161* | 130*
CC1=CC2=NC(=O)CC(C)(C(=O)N(CC(=O)NC(C)(C)C)Cc3cccs3)N2C=C1 (stereo unspecified) | 101* | 0 | 2 | 20 | 149* | 125*
CCOc1ccc(-c2nc(C#N)c(N3CCCCCC3)o2)cc1 | 100* | 0 | -1 | 14 | 46* | 42*
O=C(O)CSc1nc(-c2ccccc2)c(-c2ccccc2)[nH]1 | 29* | 6 | 3 | -3 | 1 | 1
O=C(NCc1cnc2ccccn12)C1CCC(=O)N(Cc2ccccc2F)C1 (stereo unspecified) | 21 | . | 1 | -4 | . | .
Cc1cc(=O)oc2cc(OCC(=O)OCC(=O)Nc3ccccc3F)ccc12 | 54* | 0 | 4 | 9 | 169* | 147*
CSCC[C@H](NC(=O)Cc1c(C)c2c(cc(C)c3c(C)coc32)oc1=O)C(=O)O | 53* | . | 2 | 4 | + | 187*
COc1ccc(NC(=O)c2cn(CCC#N)nc2-c2cc3ccccc3o2)cc1 | -1 | -2 | 0 | 3 | . | .
O=[N+]([O-])c1ccccc1S(=O)(=O)N1CCN(S(=O)(=O)c2ccc3c(c2)OCCO3)CC1 | 0 | -6 | 0 | -1 | . | .
CSc1nc(-c2ccccc2)cc(C(F)(F)F)c1C#N | 2 | -1 | 0 | 7 | . | .
O=C(CN1CCCC1)Nc1c2c(nc3ccccc13)N(Cc1ccccc1)CC2 | 31* | 1 | 2 | 9 | 46* | 34*
O=P1(NC2CCCC2)OCC2(CO1)COP(=O)(NC1CCCC1)OC2 (stereo unspecified) | -2 | . | . | 8 | . | .
CN(C)c1ccc(-c2ccnc3c2CC(C)(C(=O)Nc2ccc(Cl)c(C(F)(F)F)c2)O3)cc1 (stereo unspecified) | 84* | . | . | 25 | 54* | 40*
Cc1oc2c(CN3CCOCC3)c(O)ccc2c(=O)c1-c1ccc(Cl)cc1 | 65* | 0 | -3 | 28 | 37* | 22*
COCc1cc(C)nc(NC2CC(C)(C)NC(C)(C)C2)c1C#N | 62* | -8 | 2 | 7 | 83* | 78*
COc1ccc(C2CC(c3ccccc3Br)=NN2c2ccc(S(N)(=O)=O)cc2)cc1 (stereo unspecified) | 46* | . | . | 12 | 154* | 77*
O=c1cn[nH]c2ccccc12 | 8 | 13 | 1 | 9 | . | .
CCC(CO)Nc1ccn2nc(-c3ccccc3)cc2n1 (stereo unspecified) | 18 | . | . | 3 | . | .
CN(C)S(=O)(=O)N1C(=O)c2ccccc2C1=O | 1 | 0 | 1 | 3 | . | .
SMILES | Mtb FBA inh | Rv3671c inh | UGM FP inh | GDH-TPI counter-1 | Mtb FBA confirm | GDH-TPI counter-2 | others
O=C(COc1ccc2c3c(c(=O)oc2c1)CCCC3)N[C@@H](Cc1ccccc1)C(=O)O | 59* | 9 | 8 | 10 | 7 | -1
c1ccc(C2=NCCCO2)cc1 | 0 | . | . | 0 | . | .
Cc1c(Cc2ccccc2)c(=O)oc2c(C)c(OC(C)C(=O)NCC3CCC(C(=O)O)CC3)ccc12 (stereo unspecified) | 15 | 4 | 0 | -10 | . | .
Cc1cccc(C(=O)Nc2cccc(C(=O)N/N=C/c3ccccn3)c2)c1 | 48* | 4 | 1 | 1 | 6 | -11
CCOC(=O)c1ccc(CC(=O)c2ccc(O)cc2O)o1 | 0 | -10 | 2 | 19 | . | .
COc1cc2[nH]c(-c3ccc(C)cc3)cc(=O)c2cc1OC | 58* | -13 | 2 | 25 | + | +
CC1CCCN(CC(=O)Nc2ccc(S(=O)(=O)N3CCCC3)cc2)C1 (stereo unspecified) | 0 | 10 | 4 | 3 | . | .
O=C(COc1ccccc1Cl)Nc1ccc2c(c1)C(=O)NC2=O | 6 | -12 | -1 | 13 | . | .
CCC1CCCCN1Cc1c(O)ccc2c(=O)c(-c3ccccc3OC)coc12 (stereo unspecified) | 83* | -1 | 0 | 8 | 43* | 31*
Cc1ccc2[nH]c(=O)c3cc(C(=O)NCCC(C)C)sc3c2c1 | 15 | . | -2 | -3 | . | .
Cn1c(=O)c2cc(NC(=O)NCc3ccc(Cl)cc3Cl)ccc2n1Cc1ccccc1 | 48* | . | . | 8 | 152* | 117*
CC(C)(C)OC(=O)N1CCC[C@H]1C(=O)N/N=C/c1cccc2nccnc12 | 2 | -5 | 1 | 17 | . | .
CCOC(=O)C1=C(COC(=O)C2CC(=O)N(c3ccc(C)cc3)C2)NC(=O)NC1C (stereo unspecified) | 65* | -3 | -1 | 4 | 138* | 89*
N#Cc1nc(-c2ccco2)oc1NCCc1ccccc1 | 41* | -1 | -1 | 20 | 49* | 40*
CCN(CC)c1ccc(C(=O)OCc2cc(=O)oc3cc(O)ccc23)cc1 | 72* | -6 | 3 | 32* | -4 | -2
Cc1nc2ccccc2c(=O)n1/N=C/c1ccc(O)cc1 | 0 | 2 | -2 | 29 | . | .
CCOC(=O)C(C)Oc1ccc2c(CC)cc(=O)oc2c1C (stereo unspecified) | 31* | 4 | 3 | 2 | 74* | 72*
CCN(CC)c1ccc2c(Cl)cc(=O)oc2c1 | . | -5 | 1 | . | . | .
CC1=CC2=NC(=O)CC(C)(C(=O)N(CC(=O)NC3CCCC3)c3cc(C)cc(C)c3)N2C=C1 (stereo unspecified) | 57* | 4 | -4 | 0 | + | +
N#Cc1cc(-c2cccc(Cl)c2)c[nH]c1=O | 46* | 3 | 1 | 15 | 10 | 7 | GDH-TPI DR=4.1*
COC(=O)c1cc2cc(OC)ccc2n1C | 5 | 2 | 1 | 3 | . | .
CN1CCN(NC(=O)c2cc(-c3ccccn3)nc3ccccc23)CC1 | 2 | 7 | 3 | 7 | . | .
COc1ccc(-c2cn3cccc(C)c3n2)cc1F | 31* | -6 | -1 | -2 | -4 | -7
CCCCCc1c(O)c2ccccc2[nH]c1=O | 29* | -10 | 0 | 15 | 62* | 51*

Bioassay records: PubChem, several laboratories
